Measurements published in PubChem BioAssay AID778 (Sanford-Burnham Center for Chemical Genomics, 2007).
The campaign covered roughly 96,000 compounds. About 20,000 (21%) were called active. The list is a sample of the results. Unmarked numbers belong to inactive results.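 How the source made its calls: active means CYP2C19 inhibition above a set limit at 5 µM in the primary screen (cut at about 50% in these data); inactive means the rest.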

These molecules were tested against Cytochrome P450 2C19 (Homo sapiens) (UniProt P33261) (assay: blockers of cytochrome P450 2C19 activity – biochemical, luminescence, ADME assay, primary screen (AID 778;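 further: plate controls were negative control wells for no effect and 2.5 mM tranylcypromine positive control for full effect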)). Details: CYP2C19 Supersomes, luciferin-H EGE luminescence, 30 min; at 5 µM; active compounds read high.
Sequence of Cytochrome P450 2C19 (Homo sapiens) (P33261 whole entry, looked up): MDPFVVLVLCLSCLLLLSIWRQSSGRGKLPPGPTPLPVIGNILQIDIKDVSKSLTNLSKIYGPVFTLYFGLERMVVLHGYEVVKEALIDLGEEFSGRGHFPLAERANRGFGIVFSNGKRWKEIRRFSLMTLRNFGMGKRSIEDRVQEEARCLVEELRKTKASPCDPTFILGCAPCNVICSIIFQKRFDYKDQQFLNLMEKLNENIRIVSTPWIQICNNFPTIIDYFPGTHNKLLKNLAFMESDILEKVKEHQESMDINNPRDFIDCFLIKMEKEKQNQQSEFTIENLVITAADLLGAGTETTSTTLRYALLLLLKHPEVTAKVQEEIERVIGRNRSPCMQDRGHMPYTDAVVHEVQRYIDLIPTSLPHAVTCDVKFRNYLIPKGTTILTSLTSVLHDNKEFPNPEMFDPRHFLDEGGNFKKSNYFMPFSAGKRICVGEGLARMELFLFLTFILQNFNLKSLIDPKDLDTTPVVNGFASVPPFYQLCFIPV

Compound	inhibition
COC(=O)c1ccc(C(=O)Nc2cc(Cl)ccc2Cl)cc1NC(=O)c1ccccc1C	4.7%
O=C(c1cn(-c2ccccc2)nc1-c1cccnc1)N1CCCCC1	40.6%
O=C(Nc1nc(-c2ccc3c(c2)OCO3)cs1)c1ccncc1	63.2% (active)
CCOc1ccc(N=Cc2c(O)n(-c3cccc(C)n3)c(=O)c3ccccc23)cc1	23.6%
CCS(=O)(=O)Nc1ccc(C2=NN(S(=O)(=O)c3ccc(F)cc3)C(c3ccco3)C2)cc1 (stereo not drawn)	82.8% (active)
Cc1cc(C(=O)COC(=O)c2cccs2)c(C)n1-c1c(C)n(C)n(-c2ccccc2)c1=O	-0.8%
Cc1nn(C)cc1/C=N/NC(=O)c1sc2ccccc2c1Cl	37.3%
CCc1ccc(C(=O)CSc2nnc(C)c(=O)[nH]2)cc1	19.3%
Cc1ccc(S(=O)(=O)N2C3C=CC(C3)C2C(=O)O)cc1 (stereo not drawn)	10.3%
Cc1cccc(NC(=O)CSc2nnc(-c3ccco3)o2)c1	-7.9%
CCSC(C)CC1C/C(=N/O)c2c(C)noc2C1 (stereo not drawn)	40.9%
Cc1cc(C)cc(NS(=O)(=O)c2ccc(Oc3ncc(C(F)(F)F)cc3Cl)cc2)c1	9.5%
CC(C)C(=O)OCC(=O)Nc1ccc2c(c1)CCC2	16.8%
Cc1nn(Cc2ccccc2)c(Cl)c1C(=O)OC1CCOC1=O (stereo not drawn)	63.5% (active)
COc1ccc(S(=O)(=O)N2CCC(C(=O)N3CCOCC3)CC2)cc1OC	7.3%
O=C(CS(=O)(=O)Cc1ccccc1)Nc1cccnc1	6.9%
OCCNc1nc2ccccc2[nH]1	-4.7%
CN(C)CCNC(=O)C(C(=O)c1ccccc1)n1ccccc1=O (stereo not drawn)	-10.3%
N/C(=N\c1nc2ccccc2o1)NC(=O)C(Cc1ccccc1)N1C(=O)c2ccccc2C1=O (stereo not drawn)	35.9%
O=C1CC(N2CCN(C(c3ccccc3)c3ccccc3)CC2)C(=O)N1 (stereo not drawn)	8.8%
CC(NC(=O)c1cc(-c2ccccc2)on1)c1ccccc1 (stereo not drawn)	13%
CCOc1ccccc1NC(=O)C1CCN(S(=O)(=O)c2c(C)nn(C)c2C)CC1	44.7%
FC(F)(F)c1cc(-c2ccco2)nc(N2CCOCC2)n1	-16.1%
Cc1ccc(-c2nc(CS(=O)CC(=O)NC3CCCC3)c(C)o2)cc1 (stereo not drawn)	32.1%
Cc1ccc(C(=O)Nc2nnc(-c3cccs3)s2)cc1C	-8.8%

Compound	inhibition
Cc1nc(NC(=O)c2cccc(Cl)c2)sc1-c1csc(Nc2cccc(Cl)c2)n1	-18.9%
O=C(Nc1ccc(Cl)cc1)c1cc2nc(C3CC3)cc(C(F)(F)F)n2n1	-6.4%
O=C(CCn1c(=O)[nH]c2ccccc2c1=O)NCCCN1CCN(c2cccc(Cl)c2)CC1	13.5%
CS(=O)(=O)c1ccc2nc(NC(=O)C3C4C=CC(C4)C3C(=O)O)sc2c1 (stereo not drawn)	0.7%
CCOC(=O)c1[nH]c2ccc(OC)cc2c1NC(=O)N1CCOCC1	2.7%
O=C(CSc1nnc(-c2cccnc2)n1Cc1ccco1)c1ccc(Cl)cc1	27.8%
Cc1ccc(C(C(=O)NC2CCCCC2)N(C(=O)c2csnn2)C2CC2)o1 (stereo not drawn)	50% (active)
Cc1ccc(NC(=O)N2CCC(C(=O)NCc3ccc(F)cc3)CC2)cc1	4.7%
Cc1ccc2c(c1)N(CC(=O)N1CCCc3ccccc31)C(=O)C(C)O2 (stereo not drawn)	34.4%
O=C(Nc1cnccn1)c1cccnc1	-4.8%
Cc1ccccc1OCc1nnc(SCC(=O)N2c3ccccc3Sc3ccc(Cl)cc32)o1	12%
Cc1cnc(NC(=O)CSc2nnc(C)s2)s1	19.7%
O=C(CSc1nnc(-c2ccccn2)n1-c1ccccc1)Nc1ccc2c(c1)OCO2	5%
Cc1cccc(C)c1NC(=O)N1CC=C(n2c(=O)[nH]c3ccccc32)CC1	-0.4%
CCOC(=O)c1c(N)c(C#N)nn1-c1ccccc1C(=O)OC	25.3%
Cc1ccc(OS(=O)Nc2cccc3nccnc23)cc1 (stereo not drawn)	38.8%
O=[N+]([O-])c1ccccc1OCCCCN1CCCCC1	1%
O=C1OC(NC(=O)c2ccccc2)C(N2CCOCC2)=C1Cl (stereo not drawn)	52.8% (active)
Cc1sc2c(c1C)c(=O)n(-c1ccccc1)c1nncn21	-7.8%
Fc1ccccc1CCNc1nnnn1-c1ccccc1	73.1% (active)
O=c1cc(CN2CCN(c3cccc(Cl)c3)CC2)c2cc3c(cc2o1)CCCC3	12.6%
CCCSc1nc2c(c(=O)[nH]c(=O)n2C)n1CCc1ccccc1	26%
C=C(C)Cn1c(SCC(=O)NCc2ccco2)nc2sc3c(c2c1=O)CCC3	7.7%
CCOc1ccc(C(=O)NC2CCN(S(=O)(=O)CC)CC2)cc1	9.1%
COc1ccccc1-n1cnc2cc(C(=O)NCC3CCCO3)ccc21 (stereo not drawn)	13.8%

Compound	inhibition
c1ccc2[nH]c(-c3nc4ccccc4[nH]3)nc2c1	53.1% (active)
COc1ccc(C)cc1-n1nnnc1SCC(=O)c1cc(C)n(Cc2ccco2)c1C	98.7% (active)
O=C(NC1CCCCC1)c1cc([N+](=O)[O-])ccc1N1CCOCC1	-1.9%
O=C1c2ccccc2C2=Nc3ccccc3SC(c3ccccc3F)C12 (stereo not drawn)	8%
CCn1c(SCC(=O)Nc2nc3ccc(OC)cc3s2)nnc1-c1ccoc1C	51% (active)
CC1(C)SC2c3ccccc3C(=O)N2[C@@H]1C(=O)NCc1ccco1 (stereo partly drawn)	62.8% (active)
CCNc1nc(N)nc(-c2cc(Cl)ccc2OC)n1	24.4%
CCC1CCCCN1C(=O)Nc1cccc(NC(=O)N2CCCCC2CC)c1 (stereo not drawn)	-10.7%
COCc1cc(C)nc2sc(C(=O)NC3CCCCC3)c(N)c12	-2.5%
CCc1cccc(C)c1NC(=O)CSc1nnc(-c2ccco2)n1N	76% (active)
CCCNC(=O)N1CCN(C(=O)NCCC)CC1	4.5%
O=C(NCc1ccco1)c1ccc(CS(=O)(=O)Cc2ccc(F)cc2)o1	42.4%
N#Cc1nc(N)nc(N(c2ccccc2)c2ccccc2)n1	10.4%
O=C1C(C=NCC2CCCO2)=C(O)c2ccccc21 (stereo not drawn)	8.1%
CCCN(CCC)CCNC(=O)c1cc2c(C)nc3ccccc3c2o1	-9.3%
CCOc1cc2[nH]c(=O)n(CCC(=O)NCc3ccc(OC)cc3)c(=O)c2cc1OCC	-6%
CC(C)NC(=O)c1ccc(Sc2ccccc2)c([N+](=O)[O-])c1	36.8%
O=C(c1ccc2c(c1)N(Cc1ccc(F)cc1)C(=O)CS2)N1CCOCC1	23.9%
Cc1ccc(-c2nn(C(C)(C)C)c3ncnc(N)c23)cc1	38.5%
CCCCN=C(N)/C(C(=O)OCC)=C(\O)c1ccc(OC)cc1	54.8% (active)
CC(CC(=O)Nc1cc(C(F)(F)F)ccc1Cl)c1ccccc1 (stereo not drawn)	61% (active)
CCOC(=O)CN1C(=O)C(=O)c2cc(C)ccc21	-2.2%
Fc1ccc(CSc2nnc(-c3cc4c(s3)-c3ccccc3CC4)o2)cc1	31.9%
FC(F)(F)c1cc(-c2cccs2)nc(NCc2ccco2)n1	20.5%
CC(=O)Nc1ccc(S(=O)(=O)N2CCCC2C(=O)O)cc1 (stereo not drawn)	-6.9%

Compound	inhibition
O=C(CSc1nc2ccccc2o1)N1c2ccccc2Sc2ccc(Cl)cc21	36.4%
CC(C)(C)c1cc(C(=O)NCc2cccnc2)ccn1	46.9%
Cc1nnc(SCc2nc3ccccc3nc2C)s1	52.6% (active)
Cc1ccc(C(=O)Nc2c(C#N)c(C)c(C)n2Cc2ccccc2)cc1	23.9%
CC(C)CCn1c(CN(C)Cc2ccccc2)nc2c1c(=O)n(C)c(=O)n2C	42.8%
O=C(CSc1nnc(-c2ccoc2)o1)N1CCOCC1	-14.6%
COC(=O)/C=C/C(=O)NCc1ccco1	-5.7%
COc1ccc(C2CC(c3ccc(Cl)cc3Cl)Nc3nc(N)nn32)cc1OC (stereo not drawn)	-12.5%
Cn1c2c(c(=O)n(C)c1=O)CN(Cc1ccco1)CN2	0.4%
CCOc1cc(-c2nc3cc(C)ccn3c2NCC2CCCO2)ccc1O (stereo not drawn)	2.7%
O=S(=O)(/C=C/c1ccccc1)NCCc1ccccn1	53.8% (active)
Cc1ccc(C)c(S(=O)(=O)N2CC(=O)Nc3ccccc32)c1	32.8%
O=C(NCCOc1ccccc1)c1ccccc1	60.7% (active)
COC(=O)c1ccc(OC(=O)c2nn(C)cc2Cl)c(OC)c1	67.9% (active)
O=C(CSc1nnnn1-c1ccc2c(c1)CCC2)Nc1ccc2c(c1)OCCO2	-2.7%
COc1ccc(-n2nnnc2SCc2nc(N)nc(N3CCOCC3)n2)cc1	22.5%
O=C(CN1CCN(C2CCCCC2)CC1)Nc1ccccc1N1CCCCC1	1.2%
CCOC(=O)N1CCC(NC(=O)c2cnn3ccccc23)CC1	5.9%
Cc1cc(C)cc(N(CC(=O)NCC2CCCO2)S(=O)(=O)c2c(C)noc2C)c1 (stereo not drawn)	82.9% (active)
CCCOc1ccc(C2c3c(oc4cc(C)c(C)cc4c3=O)C(=O)N2CCCN2CCOCC2)cc1 (stereo not drawn)	69.9% (active)
O=C(Cn1nnc(-c2ccc3c(c2)OCO3)n1)NCc1ccco1	0.8%
N#CCSc1nc2ccccc2c(=O)n1-c1ccccc1	13.3%
COCCNC(=O)COc1ccc(C)c(C)c1	-3.5%
